# Wnt act: Wnt/beta-catenin pathway activation; Wnt/beta-catenin reporter cell assay, activator, plate reader; activation, % at 9.35 µM; actives 1.2% (n = 300,000); in the data active = activation above about 30%, passing the limit was not always enough; inconclusive = no clear call, values can overlap the other calls;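 note: 0% = neutral control wells and 100% = positive control wells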
# MITF TRPM1 HTS: increases MITF-driven TRPM1 promoter luciferase signal. activation, % at 12.5 µM. actives 0.75% (n = 300,000). SK-MEL-5 TRPM1-promoter luciferase, 24 h; % of positive control, neutral wells = 0;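 active = mean activation of at least 80% with every replicate also reaching 80%; inconclusive = mean reaches 80% but some replicate falls short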;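 note: 0% = neutral control wells and 100% = parthenolide positive control wells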
# SMARCA2 activ: activators of SMARCA2 function; activation, % at 9.1 µM; actives 1% (n = 370,000); MG213 cells, MMTV-luciferase reporter, dexamethasone, overnight; in the data active = activation above about 7.8%;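 note: 0% = vehicle wells and 100% = reference activator wells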
# esBAF inh: inhibitors of esBAF chromatin remodeling in mouse ES cells. reporter increase, % at 12.5 µM. AID 602393. Bmi1-luciferase knock-in reporter, 24 h; 100% = twice the neutral-well signal. actives 2% (n = 350,000); in the data active = activation above about 40%; inconclusive = no clear call, values can overlap the other calls;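 note: 0% = median of the plate's neutral control wells and 100% = double that signal; a rise in the Bmi1 reporter signal indicates esBAF inhibition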
# FGF22 binding: binders of recombinant human FGF22 by thermal shift. actives 1.5% (n = 340,000). SYPRO orange fluorescence; percent of sucrose octasulfate shift, DMSO zero. Q9HCT0. activity (Tm shift, normalised), % at 9.99 µM;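 active = mean Tm shift, scaled 0 neutral to 100 positive control, at about 1.3% or above, every replicate too, limit read from the data; inconclusive = no clear call, values can overlap the other calls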
# MLL AF4-AF9 inh: inhibitors of human MLL-AF4/AF9 interaction | AID 651704 | actives 0.47% (n = 350,000) | AlphaScreen, biotin-AF4 peptide binding to FLAG-AF9 | inhibition, % at 10 µM;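 active = every replicate reaching a set inhibition limit, whatever the replicate mean, cut at about 25% in these data; inconclusive = mean inhibition reaches that limit but some replicates miss it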;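 note: 0% = plate neutral control median and 100% = total signal loss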
# Target sequence (P42568 whole entry, looked up): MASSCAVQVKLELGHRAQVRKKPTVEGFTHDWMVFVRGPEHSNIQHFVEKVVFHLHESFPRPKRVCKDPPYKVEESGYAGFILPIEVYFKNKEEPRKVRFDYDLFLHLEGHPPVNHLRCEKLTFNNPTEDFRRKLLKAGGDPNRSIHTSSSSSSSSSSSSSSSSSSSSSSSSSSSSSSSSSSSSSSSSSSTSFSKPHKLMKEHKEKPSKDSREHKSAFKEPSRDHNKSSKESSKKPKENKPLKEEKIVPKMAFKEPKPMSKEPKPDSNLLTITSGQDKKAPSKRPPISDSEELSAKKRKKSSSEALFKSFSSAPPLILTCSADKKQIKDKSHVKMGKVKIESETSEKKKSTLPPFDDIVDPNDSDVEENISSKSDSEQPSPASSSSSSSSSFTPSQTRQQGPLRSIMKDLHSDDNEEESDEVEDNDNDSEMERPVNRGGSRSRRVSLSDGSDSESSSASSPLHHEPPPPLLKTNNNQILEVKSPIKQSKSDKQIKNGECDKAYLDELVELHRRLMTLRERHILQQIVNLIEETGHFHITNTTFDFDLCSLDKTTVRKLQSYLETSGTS
# An asterisk follows results filed as active; ? = inconclusive; . = no result given. This is a sample that favours compounds with a hit; in the whole collection about 4.3% have one here.
SMILES,Wnt act,MITF TRPM1 HTS,SMARCA2 activ,esBAF inh,FGF22 binding,MLL AF4-AF9 inh
CCCSc1nsc(NC(=O)CCC)n1,20,113*,4,28,0,-23
Cc1ccc(S(=O)(=O)/N=C(/Nc2ccc(O)c(C(=O)O)c2)c2ccccc2)cc1,57*,-2,-1,0,0,-3
Cc1ccc(Cc2c(-c3ccc(Br)cc3)nc3ccc(Br)cn23)cc1,6,.,0,66*,0,2
COCc1[nH]nc2c1C(c1ccc(F)cc1)N(c1ccc(OC)cc1)C2=O (stereo unspecified),-4,.,-4,.,43*,-1
COc1ccc(S(=O)(=O)Nc2ccc3c(c2)C(=O)N([C@H](C)CO)C[C@H](C)[C@@H](CN(C)S(=O)(=O)c2c(C)noc2C)OCCCC[C@@H](C)O3)cc1,.,.,.,2,0,0
CCOc1ccc(NC(=O)Nc2cccc(C)n2)cc1,3,73,3,57*,0,-3
CC(/C=C/c1ccccc1)=N\Nc1ccccc1[N+](=O)[O-],5,42,-2,44*,0,-3
CCOc1ccc(NC(=O)c2ccccc2OCC(=O)c2ccccc2)cc1,.,.,5,44*,.,.
CCC(=O)Nc1ccc2c(c1)C(=O)N(C)C[C@@H](OC)[C@@H](C)CN(C(=O)C1CC1)[C@H](C)CO2,.,.,.,1,0,-1
O=C(COc1cccc(F)c1)Nc1nc(-c2ccccn2)cs1,-1,.,0,4,44*,-4
C=CCNC(=O)C1CCN(c2cc(C)nc(-c3ccccc3)n2)CC1,-2,-11,1,-3,0,1
CC(C)(C)C(=O)NC(=S)Nc1ccc(C(F)(F)F)cc1,43*,18,-2,40,0,.
O=C(Nc1ncccc1O)c1cc2ccccc2o1,55*,16,6,-37,0,-6
Cc1ccc2nc(-c3ccc(CN4CCC(c5nc6ccccc6[nH]5)CC4)cc3)c(-c3ccccc3)nc2c1,-2,.,5,.,0,.
COC(=O)c1ccc(CN2C(=O)NC3(CCC(C)CC3)C2=O)cc1 (stereo unspecified),5,48,1,44*,0,-2
CCc1ccc(NC(=O)CSCc2nc(N)nc(Nc3ccccc3CC)n2)cc1,-6,-9,4,-1,.,.
CC(=O)NC(c1cccc(F)c1)c1nc(-c2ccccc2C)cs1 (stereo unspecified),-1,.,7,7,0,-1
CN(C)C=Nc1ccc2nc3c(cc2c1)[nH]c1ccccc13,39*,68,8,3,0,11
CCOC(=O)c1ccc(NC(=O)C2C3CCCCC32)cc1 (stereo unspecified),3,82*,3,?,0,-2
CC(OC(=O)c1cccs1)C(=O)NCc1ccccc1 (stereo unspecified),53*,-8,-3,-8,.,.
CC1C=NC(S(=O)(=O)N2CC[C@@H]3[C@H]2c2cc(-c4cccc(F)c4)ccc2N(C)[C@H]3CO)=N1 (stereo partly specified),.,.,.,-1,-1,3
Nc1cc2c(cc1Cl)-c1ccc(Cl)cc1C2,6,.,0,59*,43,1
Cc1ccc(-c2nc3ccccc3nc2NN)cc1,44*,.,1,.,0,2
CCCCNC(=O)C1(C)CCCCN1C(=O)c1ccno1 (stereo unspecified),0,.,2,0,0,2
CC1CCN(C(=O)COC(=O)c2cccs2)CC1,-3,41,2,65*,0,-96
SMILES,Wnt act,MITF TRPM1 HTS,SMARCA2 activ,esBAF inh,FGF22 binding,MLL AF4-AF9 inh
CNC(=O)C[C@@H]1CC[C@H]2[C@@H](COc3ccc(NC(=O)c4cccc(OC)c4)cc3C(=O)N2C)O1,.,.,.,0,0,-3
O=C(C[C@@H]1CC[C@@H]2[C@H](COC[C@H](O)CN2C(=O)Nc2cc(Cl)cc(Cl)c2)O1)NCC1CC1,.,.,.,4,0,2
C[C@@H]1[C@@H](O)C[C@@]2(C[C@H](O)c3cc(Cl)cc(Cl)c3O2)O[C@H]1c1ccccc1Cl,.,.,-2,.,.,.
Cc1ccc(OCCN(C)C(=O)c2cc(COc3ccc(F)cc3F)on2)cc1,2,24,0,9,0,-3
c1ccc2c(C3OCC4(CCCCC4)CO3)cccc2c1,-5,.,2,45*,0,-18
CCCOc1ccc(-c2nc(N3CCN(C)CC3)c3ccccc3n2)cc1,46*,125*,5,22,-1,9
CCOC(=O)CNC(=O)N1CCCC(C(=O)c2ccc3c(c2)OCO3)C1 (stereo unspecified),6,-14,0,.,43*,-1
NS(=O)(=O)c1ccc(CCNC(=O)c2ccccc2Cc2ccccc2)cc1,31*,-6,-1,1,0,1
CS(=O)(=O)Nc1ccc2c(c1)[C@@H]1C[C@@H](CC(=O)NCc3cccc(F)c3)O[C@H](CO)[C@@H]1O2,.,.,.,5,0,-2
C[C@H](CO)N1C[C@H](C)[C@H](CN(C)C(=O)c2cccc(F)c2)Oc2cc(-c3cncnc3)ccc2S1(=O)=O,.,.,.,0,0,-3
CN1CCC(=O)N([C@H](CN=[N+]=[N-])c2ccccc2)CC1,3,-11,0,4,0,1
Cc1cccc(-n2ncc3c(N4CCCC4)ncnc32)c1,14,52,7,-38,.,.
CCNC(=O)N(C)[C@H]1C[C@H]2c3[nH]c4c(-c5ccc6c(c5)OCO6)cccc4c3CCN2C(=O)[C@H]1[C@H](C)O,-1,.,-5,.,0,.
O=C(N[C@H]1CC[C@@H](CC(=O)N2CCOCC2)O[C@@H]1CO)c1ccc2c(c1)OCO2,.,.,.,-3,0,-2
COc1cccc(C(=O)Nc2cc3c(cc2Cl)OCCCO3)c1,38*,75,4,.,.,.
COc1ccc(-c2nnc(SCC(=O)N3CCCCC3)o2)cc1,5,35,3,38,-1,-1
Nc1ccc(C2(c3ccc(N)cc3)C(=O)Nc3ccccc32)cc1,-1,8,-2,-3,0,-41
C[C@@H]1CCCCO[C@@H](CN(C)CC2CC2)[C@@H](C)CN([C@H](C)CO)C(=O)c2cc(NC(=O)CCC(F)(F)F)ccc2O1,.,.,.,0,0,-6
CC1CCc2c(sc(NC(=O)/C=C/c3cccs3)c2C(=O)O)C1 (stereo unspecified),1,7,0,53*,0,1
CN(C)/C=C/C(=O)c1ccc(F)cc1,7,.,6,-11,.,.
CC1CCCCN1C(=O)COC(=O)c1cc(Cl)c2c(c1)OCO2 (stereo unspecified),17,?,2,55*,0,2
C[C@@H]1CN([C@H](C)CO)C(=O)c2cc(N(C)C)ccc2O[C@@H](C)CCCCO[C@@H]1CN(C)Cc1ccc(C(F)(F)F)cc1,.,.,.,1,-1,35*
Cc1ccc2c(C)c(C(=O)NCc3ccc(S(N)(=O)=O)cc3)oc2c1C,-2,-3,-5,.,43*,-16
O=C(NC1CCCCC1)c1cc(-c2ccccc2O)on1,22,124*,0,83*,0,-2
C[C@@H]1CCCCO[C@@H](CN(C)S(=O)(=O)c2ccccc2)[C@H](C)CN([C@@H](C)CO)C(=O)c2cc(NS(=O)(=O)c3ccc(Cl)cc3)ccc2O1,.,.,.,13,0,3
COc1ccc(S(=O)(=O)N(C)C[C@H]2OCCCC[C@H](C)Oc3ccc(NC(=O)CCCN(C)C)cc3C(=O)N([C@@H](C)CO)C[C@@H]2C)cc1,.,.,.,-4,-1,4
O=S(=O)(/C=C/c1ccccc1)Nc1ccc(F)cc1,-1,14,0,.,0,0

# Assay outcomes as filed in PubChem BioAssay.
